In the library only some 1% were active in any assay of this set; here they are far more common.
WRN inhibitor = WRN helicase (human) inhibition | WRN helicase unwinding, fluorescent forked duplex, kinetic | Potency, µM (titrated, usually from 114 µM), inactives show at the highest dose activity change, negative = inhibition, most hits filed as inhibitors | actives 0.46% (n = 360,000) | AID 651768; further: nearly all actives have a fitted effect of over 55% in size
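Enzyme (20 nM final) and test compound sit together 15 min at room temperature before substrate addition. Substrate is a single-forked duplex oligonucleotide (100 nM) labelled with fluorophore and quencher, with 2 mM ATP; helicase unwinding raises red fluorescence, read kinetically.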
BLM inh = inhibitors of human Bloom syndrome helicase BLM; Potency, µM (top dose mostly 56.1 µM), inactives show at the highest dose activity change, negative = inhibition, usual class: inhibitors; P54132; recombinant BLM DNA unwinding, fluorescence dequenching; actives 0.2% (n = 350,000);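 further: plate controls were vehicle for no effect and no enzyme for full effect; nearly all actives have a fitted effect of over 35% in size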
L3MBTL1 block = blocks human L3MBTL1; Potency, µM (doses to about 57.1 µM), without a hit: at the top dose activity, negative = inhibition, most hits filed as inhibitors; AID 485360; actives 0.66% (n = 230,000); AlphaScreen L3MBTL1–H3K9me1 peptide binding; Q9Y468; further: nearly all actives have a fitted effect of over 60% in size
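First, the protein-peptide complex forms for 30 min at room temperature (L3MBTL1 50 nM, biotinylated H3K9me1 peptide 75 nM). Next, compounds are pin-transferred and incubated 30 min. Finally, AlphaScreen beads are added and read after 30 min.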
APEX1 inh = blocks human APE1 abasic DNA cleavage; recombinant APE1, TAMRA/BHQ-2 abasic DNA cleavage fluorescence; actives 0.35% (n = 350,000); Potency, µM (titrated, usually from 65.8 µM), for inactives: at the highest dose activity change, negative = inhibition, most hits filed as inhibitors; AID 2517; P27695;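 further: plate controls were vehicle for no effect and reference inhibitor for full effect; nearly all actives have a fitted effect of over 55% in size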
Target sequence (P27695 whole entry, looked up): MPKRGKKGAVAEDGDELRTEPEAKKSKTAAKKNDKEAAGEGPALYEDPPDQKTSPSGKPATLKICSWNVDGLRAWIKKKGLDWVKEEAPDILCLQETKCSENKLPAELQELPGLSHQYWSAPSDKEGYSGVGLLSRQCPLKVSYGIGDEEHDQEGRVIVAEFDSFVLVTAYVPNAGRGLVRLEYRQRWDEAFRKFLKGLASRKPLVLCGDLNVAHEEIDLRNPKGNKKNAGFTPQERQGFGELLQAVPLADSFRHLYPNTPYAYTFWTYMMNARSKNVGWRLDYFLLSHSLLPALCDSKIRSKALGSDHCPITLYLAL
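Kinetic fluorescence read (525 ex/598 em nm, three reads 60 s apart) of AP-site incision; signal = third minus first read. Enzyme 0.75 nM, dual-labelled THF duplex 50 nM, compound preincubation 15 min RT.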
RECQ1 inh-1 = blocks DNA unwinding by human RECQ1; RECQ1 DNA unwinding, red fluorescence kinetic read; Potency, µM (series often up to 57.3 µM), for the others: at the top dose activity, negative = inhibition, usual class: inhibitors; actives 0.54% (n = 240,000);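 further: plate controls were vehicle for no effect and no enzyme for full effect; nearly all actives have a fitted effect of over 30% in size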
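RECQ1T1 50 nM; forked duplex (20 bp + 30-nt ss tails) 200 nM, ATP 2 mM final; pH 8.0, 2 mM MgCl2, 2.5 ug/ml poly(dI-dC); 15 min compound preincubation; discontinuous kinetic read over 2 h at RT.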
FEN1 inh = blocks human flap endonuclease 1; Recombinant FEN1 flap cleavage, fluorescence, 15 min; Potency, µM (series often up to 114 µM), for inactives: top-dose activity change, negative = inhibition, usual class: inhibitors; actives 0.35% (n = 390,000); AID 588795; further: nearly all actives have a fitted effect of over 65% in size
Target sequence (P39748 whole entry, looked up): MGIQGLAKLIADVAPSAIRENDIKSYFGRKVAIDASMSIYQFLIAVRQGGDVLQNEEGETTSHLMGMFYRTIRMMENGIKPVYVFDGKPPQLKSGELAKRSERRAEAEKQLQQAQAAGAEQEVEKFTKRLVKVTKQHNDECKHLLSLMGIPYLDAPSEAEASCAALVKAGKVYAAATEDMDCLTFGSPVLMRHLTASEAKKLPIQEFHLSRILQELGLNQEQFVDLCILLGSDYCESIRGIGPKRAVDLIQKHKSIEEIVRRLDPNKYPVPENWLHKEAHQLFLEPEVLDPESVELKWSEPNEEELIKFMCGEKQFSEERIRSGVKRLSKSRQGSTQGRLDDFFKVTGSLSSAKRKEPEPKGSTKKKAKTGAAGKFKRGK
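Enzyme 10 nM, 15 min RT preincubation with compound; start with substrate 50 nM final; reads at 0 and 15 min; qHTS titration, four-parameter Hill fit.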
RECQ1 inh conf = confirmation of human RECQ1 helicase inhibitors; actives 28% (n = 610); RECQ1 helicase DNA unwinding, fluorescence; Potency, µM (doses to about 229 µM), without a hit: at the top dose activity change, negative = inhibition, actives largely listed as inhibitors; shares compounds with RECQ1 inh-1; further: nearly all actives have a fitted effect of over 45% in size
RECQ1 ADP FP = displaces ADP in a fluorescence polarization counter-screen for RECQ1 hits; shares compounds with RECQ1 inh-1; ADP fluorescence polarization displacement counterscreen; Potency, µM (highest dose often 228 µM), without a hit: at the top dose activity change, negative = inhibition, hits mostly inhibitors; actives 27% (n = 530); AID 2711; further: nearly all actives have a fitted effect of over 45% in size
RECQ1 inh-2 = confirmation of human RECQ1 helicase inhibitors; shares compounds with RECQ1 inh-1; recombinant RECQ1 DNA unwinding, red fluorescence; Potency, µM (series often up to 119 µM), for inactives: at the top dose activity, negative = inhibition, hits mostly inhibitors; actives 15% (n = 1,100); AID 504841; further: nearly all actives have a fitted effect of over 50% in size
An asterisk follows results filed as active; i = inactive; ? = inconclusive; . = not tested or not shown; ! = not active in a repeat; [ ] = another dose, or the depositor's remark. The call rests on the fitted dose curve; in most records, active means well fitted curve in the direction sought with a large enough effect; inconclusive means small, poorly fitted or top-dose-only effect, or another doubt; inactive means no such curve, though single readings can be large; an effect the other way counts as inactive or inconclusive. Unless noted, on the % scale 0 is the no-effect control and ±100 the full control effect; potency means the concentration at half of the fitted maximal effect.

SMILES	WRN inhibitor	BLM inh	L3MBTL1 block	APEX1 inh	RECQ1 inh-1	FEN1 inh	RECQ1 inh-2	others
CC1Cc2ccccc2N1C(=O)COC(=O)c1ccc(O)cc1 (stereo not given)	7%	-5%	4%	0%	i	-5%	.
O=C1C(Cl)=C(NCCCO)C(=O)c2ccccc21	-11%	-5%	.	-2%	-2%	-6%	.
C/C(=N\NC(=O)CSCc1ccc([N+](=O)[O-])cc1)c1cccc(Br)c1	-16%	-1%	-9%	11%	1µM*	-5%	.	RECQ1 inh conf=-4%[114 µM]
C=C1c2cccc(O)c2C(O)=C2C(=O)[C@]3(O)C(O)=C(C(N)=O)C(=O)C(N(C)C)C3C(O)C12 (stereo not given in full)	.	-4%	.	4µM*	8.9µM*	.	-13%	RECQ1 inh conf=?;RECQ1 ADP FP=7.9µM*
Cc1ccc(-c2nc3cccc(C)n3c2Nc2ccc(F)cc2)o1	.	.	.	.	.	4%	.
O=C(CSc1nc(O)cc(=O)[nH]1)N1c2ccccc2Sc2ccccc21	-12%	-2%	-14%	0%	-5%	-19%	.
CN(C)CCOc1ncnc2c1oc1ccccc12	3%	8%	.	-3%	12%	5%	.
CN(C)/[N+]([O-])=N/Oc1ccc([N+](=O)[O-])cc1C(F)(F)F	.	.	.	.	.	-13%	.
CCCS(=O)(=O)NC(=O)C1(C)CCCN(C(=O)c2cc(F)ccc2C)C1 (stereo not given)	4%	.	.	.	.	.	.
CC(=O)N=c1sc2ccccc2n1C	3%	1%	-2%	-4%	-12%	6%	.
O=C(Cn1cnc2scc(-c3cccc([N+](=O)[O-])c3)c2c1=O)NCc1ccco1	?	-25%	.	?	25µM*	-31%	?
CCCCCC(=O)Nc1cccc2ccccc12	-7%	-6%	.	7%	-4%	-4%	.
Oc1c(C(c2ccccn2)N2CCC(Cc3ccccc3)CC2)cc(Cl)c2cccnc12 (stereo not given)	-6%	-21%	.	2%	27%	-17%	.
C[C@@](N)(Cc1ccc(O)c(O)c1)C(=O)O	.	5%	.	1.4µM*!	11µM*!	.	.	RECQ1 inh conf=?;RECQ1 ADP FP=?
Cc1ccc(NC(=O)CN(C)S(=O)(=O)c2cnc[nH]2)c(C)c1	-10%	-1%	.	56%	.	15%	.
Cc1ccc(/C=C2/SC(=O)NC2=S)o1	40µM*	-12%	.	13µM*	18µM*	40µM*	?	RECQ1 inh conf=13%[114 µM];RECQ1 ADP FP=35µM*
Nc1ccc(S(=O)(=O)O)cc1	.	.	.	6%	3%	.	.
c1csc(Cc2nn3c(-c4n[nH]c5c4CCC5)nnc3s2)c1	-36%	-19%	.	-1%	14µM*	-5%	-17%	RECQ1 ADP FP=-10%[91.9 µM]
O=C(Cn1cc(SCc2ccc(F)cc2)c2ccccc21)N1CCCCCC1	.	-7%	.	.	.	?	.
CCCc1cc(=O)oc2cc(C)c(CN3CCCC3)c(O)c12	40µM*	25µM*	8.9µM*	?	13µM*	50µM*	?
NS(=O)(=O)c1ccc(Nc2ccccc2)c([N+](=O)[O-])c1	-10%	-5%	-8%	?	7%	-1%	.
CCOc1ccc(C(=O)Nc2cc(-c3nc4ccccc4[nH]3)ccc2Cl)cc1[N+](=O)[O-]	-13%	?	-2%	?	?	?	56µM*
O=C(O)CC(CC(=O)Nc1ccccc1C(=O)O)c1ccccc1 (stereo not given)	-2%	-2%	.	-2%	-3%	-7%	.	RECQ1 inh conf=25%;RECQ1 ADP FP=0%
Cc1ccc(N2CCN(C(=O)C3CCC(CNS(=O)(=O)c4ccc(Br)s4)CC3)CC2C)cc1 (stereo not given)	.	-3%	.	.	.	-17%	.
CC(=O)OC1CCC2(C)C(COc3ccc4ccc(=O)oc4c3)C(C)(O)CCC2C1(C)C (stereo not given)	-4%	-11%	2%	11%	?	4%	-23%
SMILES	WRN inhibitor	BLM inh	L3MBTL1 block	APEX1 inh	RECQ1 inh-1	FEN1 inh	RECQ1 inh-2	others
Cc1cc(C)c2nc(-c3ccccn3)cc(C(=O)Nc3ccc(S(=O)(=O)Nc4cc(C)on4)cc3)c2c1	56µM*	?	-16%	?	25µM*	?	?
CCOC(=O)c1ccccc1NC(=O)Cn1ccn2nc(-c3ccc(OCC)cc3)cc2c1=O	.	0%	.	.	.	18%	.
CC(=O)N1N=C(c2ccc(C)cc2)OC1c1ccc(Br)cc1 (stereo not given)	-7%[57.1 µM]	8%	-29%	8%	-9%	-11%	.
Oc1c(Cl)cc(Oc2cc(Cl)c(O)c(CN3CCOCC3)c2)cc1CN1CCOCC1	-3%	.	.	.	.	-18%	.
CC[N+](CC)(CC)CCOc1ccc(/C=C\c2ccccc2)cc1	.	40%	.	-2%	2%	.	.
C=C(CC[C@]12OC(C(=O)O)C(O)(C(=O)O)C(C(=O)O)(O1)C(OC(=O)/C=C/[C@@H](C)C[C@@H](C)CC)C2O)[C@@H](OC(C)=O)[C@H](C)Cc1ccccc1 (stereo not given in full)	.	.	.	.	.	-1%	.
CC(=O)Nc1ccn(C2OC(C(COC(C)=O)NC(=O)C(Cc3ccccc3)NC(=O)OC(C)(C)C)C(OC(C)=O)C2OC(C)=O)c(=O)n1 (stereo not given)	.	1%	.	0%	i	-5%	.
CCN1/C(=C/c2ccc3cc(C)ccc3[n+]2CC)Sc2ccc3sccc3c21	-22%	.	.	.	.	?	.
Cc1ccc(NC(=O)COC(=O)CNC(=O)c2cccc([N+](=O)[O-])c2)cc1S(=O)(=O)N1CCCCCC1	-12%	-9%	-12%	?	32µM*	1%	-16%
COc1ccc(C2/C(=C(\O)c3ccc4c(c3)OCCO4)C(=O)C(=O)N2CCCN(C)C)cc1 (stereo not given)	6%	-2%	-1%	1%	i	5%	.
Oc1ccc(NCc2cccc(OCc3ccccc3)c2)cc1	22%	?	?	-11%	-10%	?	.
COc1cc(NC(=O)CSc2nc3ccccc3cc2C)c(C(=O)O)cc1OC	-10%[57.1 µM]	-2%	3%	0%	-6%	4%	.	RECQ1 inh conf=13%;RECQ1 ADP FP=?
